Experimental data reported in ChEMBL document CHEMBL3988442, “University of Dundee, Small-Polar-MMV Screening Library” (2021).
Values joined by “and” are separate entries in the source; they are usually repeats but may differ in a detail not shown here. Equal entries are not always repeated. In all, about 34,000 compounds went through this assay and about 290 (0.85%) showed an effect of 50% or more. The entries come from a sample that favours strong results as a whole.

System: Plasmodium falciparum
Assay: Plasmodium falciparum sporozoite viability assay
Type: functional, organism-based
Set-up: scale not given: in the data most compounds retested in dose-response had high values

SMILES | Percent Effect [%] | Percent Effect (10 mM as filed; unlikely as a test dose)
Cc1n[nH]c(C)c1-c1cnc(CC2CCN(C)C2)cn1 (configuration not stated) | -7.497 | –
O=C(c1ccncc1)N1CCc2[nH]nc(Nc3ccccc3)c2C1 | -2.217 | –
CC(O)CN1CCC(CNCc2ccc(C(N)=O)cc2)CC1 (configuration not stated) | 0.9015 | –
Cc1cc(NC(=O)CN(C)C2CCCN(c3cccnn3)C2)on1 (configuration not stated) | 6.872 | –
CN(C)c1ccc(C(=O)N2CCC(c3cc4ncccc4[nH]3)CC2)cc1 | -1.989 | –
O=C(NC1CCCCC1)NC1CCCc2c1cnn2CCO (configuration not stated) | – | -11.63% and -7.35% and -4.902%
O=C(NCCNc1cc(N2CCCC2)cnn1)Nc1ccccc1F | – | 88.21% and 92.16%
CC(C)c1nnc(NC(=O)NC2CCN(Cc3ccccc3)C2)s1 (configuration not stated) | 14.49 | –
O=C(O)c1ccccc1-c1ccc(CN2CCOCC2)cn1 | 6.918 | –
Cl.O=S1(=O)CCC(NCCn2cncc2-c2ccc3c(c2)CCCO3)C1 (configuration not stated) | -8.887 | –
CCCc1cc(NC(=O)c2cc(N3CCNC3=O)c(F)cc2F)n[nH]1 | -27.19 | –
CC(Nc1nccc(CCC(F)(F)F)n1)c1nc(-c2ccccn2)no1 (configuration not stated) | – | 60.54% and 52.08%
CN(C)C(=O)CN1CCC2(CC1)CC(=O)c1c(ccc3ccccc13)O2 | 16.77 | –
CC(C)c1cc(NC(=O)c2ccc(NC3CC3)nc2)[nH]n1 | 15.54 | –
CCn1c(N)nc2cc(C(=O)NCCc3nnc(C)s3)cnc21 | – | -8.165% and -11.66%
Cc1cccc(NC(=O)c2cnc(C3CCCNC3)cn2)n1 (configuration not stated) | – | 4.473% and -18.26% and -18.86%
COc1ccc(C(CO)NC(=O)Nc2cccc(C#N)c2)cc1 (configuration not stated) | – | 6.223% and 12.91% and -11.88%
Nc1ncc(-c2ccc(Cl)cc2)c(C2CCCNC2)n1 (configuration not stated) | 17.56 | –
Cn1ncc2c1CCCC2NCc1cccnc1 (configuration not stated) | 6.267 | –
Cc1ccncc1CN1CCOCC1c1[nH]ncc1C (configuration not stated) | -4.491 | –
O=C(NCCc1ccccc1)N1CCCCC1C1OCCO1 (configuration not stated) | – | -48% and -64.36%
CCc1ncnc2c1CCN(S(=O)(=O)c1ccccc1)CC2 | 11.48 | –
O=C(O)C(F)(F)F.O=C(c1ccsc1)N1C[C@@H]2CCN(c3cccnc3)C[C@@H]2C1 | 9.933 | –

SMILES | Percent Effect [%] | Percent Effect (10 mM as filed; unlikely as a test dose)
COCCC(=O)N[C@H]1CN(c2nc(C)c3c(n2)CCCC3)C[C@@H]1C1CC1 | – | 37.56% and 25.17%
Cc1ccc(N2CCCC(NCC3=Cc4ccccc4OC3)C2)nn1 (configuration not stated) | 9.337 | –
O=C1CN(c2ccc(CNC(=O)NCCO)cc2)CCN1 | 1.887 | –
CCn1cc(CNc2ccc(N(C)CCOC)cn2)cn1 | – | 4.885% and 7.278%
CCC(CC)c1nnc(NC(=O)N2CCCC(NC(C)=O)C2)s1 (configuration not stated) | – | 78.77% and 70.93%
CCOc1ccc(Cl)cc1CCNC(=O)Cn1nc(C)ccc1=O | -8.218 | –
Cc1ncsc1CN(C)Cc1cc2c(cc1OC(F)F)OCO2 | – | 74.26% and 62.83%
CC(=O)N1CCC1c1nc(-c2ccc(C)s2)no1 (configuration not stated) | -4.556 | –
Cn1cnc2cc(NC(=O)c3n[nH]c4c3CCC4)ccc21 | – | -48.98% and -33.08%
Cn1ncc2c1CCCC2NCc1cnc(-c2ccccc2)nc1 (configuration not stated) | 18.56 | –
CC(C)(C)n1ncc2c1CCCC2NCc1ccsc1 (configuration not stated) | – | 82.25% and 82.56%
CC(C)(C)c1cn2nc(N3CCOC(Cn4cncn4)C3)sc2n1 (configuration not stated) | 8.052 | –
CNC(=O)CC1CC2(CCN(S(C)(=O)=O)CC2)c2ccccc21 (configuration not stated) | -20.92 | –
CCOCC1c2c(cnn2C)CCN1C(=O)c1cc(C)on1.O=C(O)C(F)(F)F (configuration not stated) | 15.94 | –
CN(C)C(=O)c1cnc(-c2ccc3c(c2)OCO3)s1 | – | -22.33% and -36.75%
Cc1nc(COc2ccc(OC3CCCCNC3=O)cc2)oc1C (configuration not stated) | – | 96.35% and 88.4%
c1ccc(Cc2nc(C3CC3)nn2-c2ccc3c(c2)OCCO3)nc1 | – | 32.69% and 40.6%
O=C1CCCN1CC1CCCCN1C(=O)Nc1cccnc1 (configuration not stated) | 7.898 | –
O=C(O)C(F)(F)F.O=C(O)C(F)(F)F.O=C1CC2(CCN(Cc3cccnc3)C2)CN1c1ccc2c(c1)OCO2 (configuration not stated) | 12.41 | –
CC(=O)N1CCN(c2ccc3ccc(C(=O)NC4CCCC4)cn23)CC1 | -4.944 | –
Cc1nc[nH]c1CN1CCCN(c2nc3ccccc3s2)CC1 | – | 2.478% and -18.14%
Cc1ccc(Nc2nccc(C3CN(C(C)C)C3)n2)nc1 | 10.21 | –
Clc1cc(CN2CCCCC2Cn2cncn2)c2ncccc2c1 (configuration not stated) | -10.63 | –

SMILES | Percent Effect [%] | Percent Effect (10 mM as filed; unlikely as a test dose)
CNC(=O)N1CC[C@H]2N(C)CC[C@@]2(C(=O)N2CCOCC2)CC1.O=C(O)C(F)(F)F | 9.37 | –
Cc1cccc(-n2c(C)cc(C(=O)N3CCn4c(C)nnc4C3)c2C)c1 | – | 50.81% and 47.19% and 51.44%
CN(C)c1ncc(-c2ccc(C(N)=O)cc2)c(C2CNCCO2)n1 (configuration not stated) | -5.327 | –
CC(=O)c1cnc(N(C)Cc2cnc3ccccc3n2)nc1C | – | -14.78% and -20.36%
O=C(O)C(F)(F)F.O=C([C@H]1C[C@H]2OCC[C@H]2N(CCc2ccccc2)C1)N1CCCCO1 | -6.171 | –
Cc1cnc(CN(C)C2CCN(Cc3nnc(C4CC4)o3)C2)o1 (configuration not stated) | 13.1 | –
Cc1ncsc1C(=O)NCc1ccnc(OCC(F)(F)F)c1 | 6.389 | –
O=C(NCCc1ccccn1)Nc1cc(C(F)(F)F)c[nH]c1=O | 1.519 | –
COc1ccccc1CN1CCC2(CCC(C(=O)N(C)C)O2)CC1 (configuration not stated) | 9.72 | –
Cl.Cl.O=C([C@H]1CCCN1)N1CC2(CCNCC2)c2cc(Cl)ccc21 | 12.41 | –
Oc1nnc(-c2ccccc2)c2sc(N3CCCCC3)nc12 | – | 60.86% and 56.27%
CO[C@H]1C[C@@H](O)C12CCN(C(=O)CCCOc1ccccc1)CC2 | – | 88.4% and 94.39%
Cc1nc(C)n(CC2CCCN(CCOc3ccc(C#N)cc3)C2)n1 (configuration not stated) | -0.23 | –
CC(C)(CO)Nc1cc(-c2ccncc2)ncn1 | -5.504 | –
CC(=O)Nc1ncc(S(=O)(=O)Nc2cccc(F)c2)s1 | – | -17.58% and -16.77%
Cc1cccc(NC(=O)c2cncc(C3CCNCC3)n2)n1 | 3.261 | –
Cc1cccc(CN2CCC(c3csc4nccn34)CC2)n1.O=CO | 3.885 | –
O=C(NCC1CCCCC1)NC1CCCc2c1cnn2CCO (configuration not stated) | – | 38.6% and 33.33% and 56.01%
CCn1c(N)nc2cc(C(=O)NCCNc3ncccc3C)cnc21 | – | -11.01% and -17.43%
CC(O)CNCc1ccc(OCc2ccc3c(c2)OCCO3)cc1.Cl (configuration not stated) | – | 88.95% and 91.02% and 83.06%
Cc1ccccc1-n1c(C)cc(C(=O)N2CCn3c(C)nnc3C2)c1C | – | -10.25% and 8.528% and -8.016%
CS(=O)(=O)NC1CCCN(C(=O)NCc2ccoc2)C1 (configuration not stated) | 4.932 | –
COc1ccc(C(CO)NC(=O)Nc2cccc(F)c2)cc1 (configuration not stated) | – | 72.06% and 80.87%

SMILES | Percent Effect [%] | Percent Effect (10 mM as filed; unlikely as a test dose)
CN1CCOC(C(=O)Nc2ccc3[nH]nnc3c2)C1 (configuration not stated) | – | -26.35% and -20.34%
Clc1ccc2nc(N3CCC(NCCCC4CCOC4)CC3)sc2c1 (configuration not stated) | – | 74.93% and 78.72%
CCOC(=O)c1sc2ccsc2c1CNC(=O)CCOC | -1.34 | –
CC/N=c1\nc(NCC)nc2n1C(O)(Nc1cc(C)ccc1C)CS2 (configuration not stated) | – | -7.651% and -13.62%
Cc1noc(CN(CCc2cccs2)Cc2cccc(C#N)c2)n1 | – | -26.23% and -21.92%
CCC1CN(C(=O)c2ccc(O)cn2)CCC(=O)N1Cc1ccccc1 (configuration not stated) | – | 75.08% and 82.46%
Fc1cccc(-c2nc(CN3CCCC3Cn3cccn3)co2)c1 (configuration not stated) | 3.787 | –
O=C(CCc1ccsc1)Nc1ccnn1C1CCS(=O)(=O)C1 (configuration not stated) | -2.999 | –
c1csc(-c2noc(CN3CCc4c(ncn4C4CC4)C3)n2)c1 | – | 59.38% and 60.81%
CC(C1CC1)N(C)C(=O)c1cnc(-c2ccc3c(c2)OCO3)s1 (configuration not stated) | – | 53.72% and 75.58% and 50.81%
c1ccc(CCN2CCc3c(ncn3C3CC3)C2)nc1 | – | 67.57% and 58.81%
COc1c(CNCc2ccc3c(c2)OCCO3)c(C(C)C)nn1C | 14.99 | –
CN1CCCN(C(=O)NCc2cccnc2-n2cccn2)CC1 | -0.7887 | –
COc1ccc(NC(=O)c2ccc(CN3CC[C@H](O)C3)cc2)c(OC)n1 | – | -15.85% and -8.926%
OCC(CO)N1CCCC(Cc2cnc(Nc3ccccn3)cn2)C1 (configuration not stated) | 3.086 | –
Cc1cc(C(=O)N2CCC3(C2)CN(c2cccnc2)C(=O)CN3C)[nH]n1.O=C(O)C(F)(F)F.O=C(O)C(F)(F)F (configuration not stated) | 9.444 | –
Cc1[nH]/c(=N\C(=O)c2csc(NC3CC3)n2)sc1C | – | 50.71% and 20.82% and 44.18%
Cc1cc(Cc2cccc(C(F)(F)F)c2)cc(C2CCCNC2)n1 (configuration not stated) | 4.537 | –
CC(=O)N1N=C(c2ccccc2)OC1C(=O)NCCc1ccc(O)cc1 (configuration not stated) | 3.916 | –
Cc1noc(C2CCN(C(=O)c3ccc(N(C)C)nc3)CC2)n1 | 4.187 | –
COc1ccccc1CNC(=O)CNCCn1cc(C)cn1 | 7.81 | –
COc1ccc(CN(C)c2ccc(-c3nccn3C)nn2)cc1OC | – | 63.95% and 77.57%
CC1CCCN(C(=O)C2CCN(c3snc4ccccc34)CC2)C1 (configuration not stated) | 6.864 | –
